# Where a name gives a salt, the structure may show the parent alone.
# Experiments:
# Assay in all cases: Euclidean distance of Cell Painting phenotypic profile (signed KS, 77 features) to DMSO centroid (dimensionless distance); higher = stronger phenotypic change vs DMSO (phenoactivity)
# Settings in all cases: 48 h; 5 or 10 uM (library dependent)
# 786-O = tested on: 786-O
# Outline: (§1)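 Library compounds were applied at 10 or 5 uM, depending on the library, with 0.1% DMSO final, for 48 h to five cancer lines and a healthy fibroblast line. After staining, cells were imaged confocally at 20X across 9 fields per well, and Harmony extracted 77 features, each scored as a signed Kolmogorov-Smirnov statistic against vehicle wells on the same plate. Phenoactivity is the Euclidean distance between each profile and the median vehicle profile, with profiles first plate-position corrected, correlation-weighted and averaged over replicates at the top dose.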
# A549 = tested on: A549
# Outline: as §1
# DU145 = tested on: DU145
# Outline: as §1
# FB = tested on: FB
# Outline: as §1
# HEPG2 = tested on: HEPG2
# Outline: as §1
# OVCAR4 = tested on: OVCAR4
# Outline: as §1
Compound,Euclidean distance (786-O),Euclidean distance (A549),Euclidean distance (DU145),Euclidean distance (FB),Euclidean distance (HEPG2),Euclidean distance (OVCAR4)
O=C([O-])C(Cl)Cl.[Na+] [Sodium dichloroacetate (DCA)],0.79,0.753,0.544,0.681,0.496,1.4
CC1(C)CC(O)CC(C)(C)N1[O] [Tempol],0.822,0.85,1.18,1.49,0.827,0.934
C[C@]12N[C@H](Cc3ccccc31)c1ccccc12 [MK-801 (Dizocilpine)],0.525,0.829,1.2,0.635,1.41,1.23
CN1CCC(C(=O)c2cccc(NC(=O)c3c(F)cc(F)cc3F)n2)CC1 [Lasmiditan succinate],1.46,0.669,1.83,0.918,0.782,1.39
Cc1sc2c(c1C)C(c1ccc(Cl)cc1)=N[C@@H](CC(=O)Nc1ccc(O)cc1)c1nnc(C)n1-2,2.95,2.08,2.15,4.11,1.91,1.77
c1cc2c(cc1[C@H]1OC[C@H]3[C@@H]1CO[C@@H]3c1ccc3c(c1)OCO3)OCO2 [Sesamin],1.03,0.791,0.678,1.13,2.07,1.1
CN(C)C(=O)Oc1ccc[n+](C)c1 [Pyridostigmine Bromide],0.816,0.961,0.672,0.846,0.726,0.777
CC[N+](C)(CC)CCOC(=O)C(O)(c1ccccc1)c1ccccc1 [Methylbenactyzine Bromide],0.693,0.883,0.575,0.967,0.532,1.45
CN1c2ccccc2C(NCCCCCCC(=O)O)c2ccc(Cl)cc2S1(=O)=O (stereo not given) [Tianeptine sodium],1.2,0.593,0.767,1.05,0.471,1.36
COC1=C[C@@H]2[C@@H]3Cc4ccc(OC)c(O)c4[C@]2(CCN3C)CC1=O [Sinomenine],0.934,0.651,–,0.89,0.668,0.854
C[C@]12CC[C@H]3[C@@H](CC[C@@]45O[C@@H]4C(O)=C(C#N)C[C@]35C)[C@@H]1CC[C@@H]2O [Trilostane],1.94,1.35,–,0.851,1.01,1.12
O=c1cccc2n1C[C@@H]1CNC[C@H]2C1 [Cytisine],1.35,0.65,–,1.05,1.09,2.07
OC(c1ccccc1)(c1ccccc1)C1CCNCC1 [Azacyclonol],2.95,2.91,3.75,3.06,2.31,3.18
COC(=O)[C@@H](N)CCCNC(=N)N[N+](=O)[O-],0.931,1.3,0.775,1.29,0.551,0.995
C[C@]12CCC(=O)C(O)=C1CC[C@@H]1[C@@H]2CC[C@]2(C)C(=O)CC[C@@H]12 [Formestane],1.02,0.913,–,1.08,0.763,0.703
CC(=O)c1c(O)cc(C)oc1=O [Sodium dehydroacetate],0.865,0.572,–,0.998,0.348,0.896
Cc1ncc(CNC(=O)N(CCCl)N=O)c(N)n1 [Nimustine Hydrochloride],1.62,0.894,0.692,0.831,0.722,0.918
CC(=O)O[C@H]1C[C@H](O[C@H]2[C@@H](O)C[C@H](O[C@H]3[C@@H](O)C[C@H](O[C@H]4CC[C@@]5(C)[C@H](CC[C@@H]6[C@@H]5C[C@@H](O)[C@]5(C)[C@@H](C7=CC(=O)OC7)CC[C@]65O)C4)O[C@@H]3C)O[C@@H]2C)O[C@H](C)[C@H]1O[C@@H]1O[C@H](CO)[C@@H](O)[C@H](O)[C@H]1O [Lanatoside C],6.1,5.41,7.41,3.88,2.69,6.46
COc1cc(C)[nH]c(=O)c1CNC(=O)c1c(C)n([C@H](C)C2CCN(CC(F)(F)F)CC2)c2ccccc12,1.35,1.09,–,1.42,0.588,0.987
N#C[C@H](O[C@@H]1O[C@H](C(=O)O)[C@@H](O)[C@H](O)[C@H]1O)c1ccccc1 [Laetrile],0.989,0.766,–,0.899,0.702,1.45

Compound,Euclidean distance (786-O),Euclidean distance (A549),Euclidean distance (DU145),Euclidean distance (FB),Euclidean distance (HEPG2),Euclidean distance (OVCAR4)
CNCC(O)c1ccc(O)cc1 (stereo not given) [Synephrine HCl],0.581,0.451,0.914,0.485,0.371,1.27
C=CC(=O)N[C@H]1C=C(C)c2c(-c3cnc4ccccc4c3)c3c(N)ncnc3n2C1,1.49,1.6,–,1.95,1.26,1.39
COC[C@H]1OC(=O)c2coc3c2[C@@]1(C)C1=C(C3=O)[C@@H]2CCC(=O)[C@@]2(C)C[C@H]1OC(C)=O [Wortmannin],1.37,1.06,1.2,2.24,0.655,1.14
CC[C@@H](C(N)=O)N1CCCC1=O [Levetiracetam],1.07,1.76,0.591,1.12,0.604,1.81
NCC1(CC(=O)O)CCCCC1 [Gabapentin HCl],0.807,0.703,0.806,0.665,0.483,0.892
COc1ccc(C(=O)N2CCCC2=O)cc1 [Aniracetam],0.962,1.09,–,1.01,0.635,1.07
Cc1cccc(C)c1NC(=O)CN1CCCC1=O [Nefiracetam],1.15,0.499,–,0.708,1.11,1.2
Fc1cc(F)c2c(c1)[C@H]1C=CC[C@H]1C(c1cccnc1)N2 (stereo not given in full) [Golgicide A],0.733,0.432,0.82,1.04,0.802,0.985
CO[C@]12C[C@@H](COC(=O)c3cncc(Br)c3)CN(C)[C@@H]1Cc1cn(C)c3cccc2c13 [Nicergoline],1.37,0.701,–,0.963,0.72,0.762
COc1ccc(C(CN(C)C)C2(O)CCCCC2)cc1 (stereo not given) [Venlafaxine],0.992,0.49,–,0.691,0.558,1.02
CCCCCCCCC(=O)NCc1ccc(O)c(OC)c1 [Nonivamide],1.37,0.987,–,0.925,0.607,1.31
CN1CCCCC1Cn1cc(C(=O)c2cc([N+](=O)[O-])ccc2I)c2ccccc21 (stereo not given),0.823,1.18,1.02,1.47,–,1.19
O=C(CC1NCCCC1O)Cn1cnc2cc(Br)c(Cl)cc2c1=O (stereo not given) [Halofuginone],3.67,3.22,–,3.62,3.81,3.65
O=C(O)c1nn(Cc2ccc(Cl)cc2Cl)c2ccccc12 [Lonidamine],0.877,1.12,–,1.09,0.957,1.52
CCN(CC)CCOC(=O)C(O)(c1ccccc1)c1ccccc1 [Benactyzine hydrochloride],1.27,0.786,1.33,0.83,0.592,1.71
CC[C@@]1(O)C(=O)OCc2c1cc1n(c2=O)Cc2cc3ccccc3nc2-1 [Camptothecin],3.86,3.88,–,4.14,2.87,3.96
CN1C(=O)CCS(=O)(=O)C1c1ccc(Cl)cc1 (stereo not given) [Chlormezanone],1.52,0.681,–,0.695,0.59,1.23
CC[C@@]1(O)C[C@H](O[C@H]2C[C@H](N(C)C)[C@H](O)[C@H](C)O2)c2c(cc3c(c2O)C(=O)c2c(O)cccc2C3=O)[C@H]1C(=O)OC [Aclacinomycin],2.61,3.27,3.54,3.61,3.76,3.12
C=CC[C@]1(O)CC[C@H]2[C@@H]3CCC4=CC(=O)CCC4=C3C=C[C@@]21C [Altrenogest],1.11,2.59,–,1.16,0.983,1.02

# Source: the supplement of paper PMC10127200
